The panel holds about 83,000 compounds, 20% with a hit somewhere; the sample as a whole holds those more often.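 Single-dose data. Exposure time 48 hours. Values below 10 considered active.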 Unmarked numbers belong to inactive results. Active and inactive are the calls of the source.

This assay deals with SNB-19 CNS. As to the kind of experiment: NCI-60 one-dose screen, 48 h (100 = growth as untreated, 0 = no growth, -100 = all killed). Conditions: 10 µM. As for the experimental part:
Growth inhibition of the SNB-19 human tumor cell line is measured as a screen for anti-cancer activity. Cells are grown in 96 well plates and exposed to the test compound for 48 hours. Compounds are tested at a single concentration, which is 10^-5 M for most compounds. The reported endpoint is percent growth (GI% or GIPRCNT), where numbers from 0 - 100% represent growth inhibition, and numbers from -100% - 0 represent cell death. For example, a value of 40 represents 60% growth inhibition. A value of 0 means no net growth occurred over the course of the experiment. A value of -40 indicates 40% of cells at the beginning of the experiment died by the end of the experiment. A value of -100 means all cells are dead at the end of the experiment.
NCI-60 Human Tumor Cell Lines Screen was performed using the standard one-dose NCI protocol, which is described in more detail at https://dtp.cancer.gov/discovery_development/nci-60/default.htm.
Compounds with GIPRCNT values below 10 were considered active. Activity score was based on GIPRCNT using the following formula: […]
Score is 0 for GIPRCNT values of 100 or above, 50 for GIPRCNT values of 0, and 100 for GIPRCNT values of -100.
In the case of `CCOC(=O)CCC(NC(=O)c1ccc(N)cc1)C(=O)OCC` (stereo not given), the growth was 109%.
For the molecule `O=C(Nc1cccc(-n2cc(-c3ccncc3)c(-c3ccc(O)c(Cl)c3)n2)c1)c1cc(C(F)(F)F)cc(C(F)(F)F)c1`, the growth was 88.4%.
For `CCCCCCN(CCCCCC)CC(O)c1ccc2c3c(cccc13)CC2` (stereo not given) the value was 82.4%.
For `CCCN(CCC)CCC(O)c1cc2c(c3ccccc13)CCCC2` (stereo not given) the value was 90.5%.
Then `CC(C)(C)c1cc(Br)cc(C(C)(C)C)c1O`, with 104%.
For the molecule `CN(C)c1ccc(-c2cc(-c3cccc(NS(C)(=O)=O)c3)nc(N)c2C#N)cc1`, the growth was 43.3%.
Then `CN(C)CCOc1nc2ccccc2c2c1-c1ccc(Cl)cc1C2=O`, with 14.9%.
For `CCN(CC)CCCC(C)Nc1nc(-c2ccc(OC)cc2)nc2cc(Cl)ccc12` (stereo not given), the growth is 74.6%.
Regarding `C#Cc1ccc(-n2c(/C=C/c3ccc(Cl)c(F)c3)nc3ncccc3c2=O)cc1`, the growth is 22%.
Take `O=C(CCCCC(=O)Nc1ccc2c(c1)/C(=C/c1ccc[nH]1)C(=O)N2)NO`: the growth is 83%.
Then `C#Cc1ccc(-n2c(/C=C/c3ccc4ccccc4c3)nc3ncccc3c2=O)cc1`, with 75.3%; and `CCC1(C(C)C)NC(=O)NC1=O` (stereo not given), with 101%.
Then `O=C1C(=O)c2ccccc2C(O)=C1CCCc1ccc(C2CCCCCC2)cc1`, with 52.8%; and `O=C(Nc1nc2ccccc2s1)Nc1ccc([N+](=O)[O-])cc1Cl`, with 111%.
Then `COc1cc(NC(=O)c2sc3nc4c(cc3c2N)C(O)CCC4)cc(OC)c1` (stereo not given), with 93.6%; and `Clc1ccc(-c2cn(-c3ccccc3)c(-c3ccccc3)n2)c(Cl)c1`, with 43.7%.
On to `CN(C)CCN=c1nc2c(c(N)n1-c1ccccc1)c(=S)n(-c1ccccc1)c(=S)n2-c1ccccc1`, for which the growth is 26.1%.
Then `O=C(Nc1cccc(-n2cc(-c3ccncc3)c(-c3cc(O)cc(Cl)c3)n2)c1)c1ccc(N2CCOCC2)c(C(F)(F)F)c1`, with 12.1%; and `C/C(N)=C(\C#N)C(=O)c1ccccc1`, with 107%.
For `Nc1c(C(=O)Nc2cccc3ccccc23)sc2nc3c(cc12)C(=O)CCC3` the value was 55.3%; for `COc1ccc(-c2nc3ncccn3c2-c2nnc(-c3ccsc3C)o2)cc1`, 68.9%.
Turning to `CCCC#CCN(CC)CC`, the growth is 100%.
Then `CCCCOc1ccc(NC(=O)Nc2nnc(C)s2)cc1`, with 98.2%.
For `Clc1nc(Cl)c2c(ncn2C/C=C\Cn2cnc3c(Cl)nc(Cl)nc32)n1`, the growth is -15.6% (active).
Then `CCOC(=O)C(=Cc1ccc(Br)cc1)C(=O)OCC`, with 63.1%; and `COc1ccc2c(c1OC)O/C(=C\c1ncc([N+](=O)[O-])n1C)C2=O`, with 66.2%.
For `CC12O[C@H](C[C@@H](OC(=O)c3ccccc3)[C@H]1O)n1c3ccccc3c3c4c(c5c6ccccc6n2c5c31)C(=O)NC4=O` the value was 101%; for `N=C(N)c1ccc(-c2ccc(-c3ccco3)o2)cc1`, 68.4%.
For `CCOC(=O)CNC(=O)CCCCSc1ncnc2nc[nH]c12` the value was 109%; for `COc1ccccc1/C=C/C(=O)c1ccccc1`, 99.4%; for `Oc1[nH]c2cc(Cl)ccc2c1/C=c1/ccc2c(c1)N=C(c1cc(F)cc(F)c1)N=2`, 64.5%.
In the case of `Cc1cn(C2CCCCO2)c(=O)nc1NO` (stereo not given), the growth is 105%.
Then `COc1cc(/C(=C2/O[C@@H]([C@H]3COC(C)(C)O3)[C@H]3OC(C)(C)O[C@@H]23)c2ccc3ccccc3c2)cc(OC)c1OC`, with 29%; and `O=C1N=NC2=C1c1c3ccccc3c(O)n1CC2`, with 96.3%; and `CC[C@H](C)C(=O)O[C@H]1CCC=C2C=C[C@H](C)C(CCC3C[C@@H](O)CC(=O)O3)[C@H]21` (stereo not given in full), with 56.2%.
For `O=[N+]([O-])c1ccc(Oc2cccnc2)c([N+](=O)[O-])c1` the value was 106%; for `COc1cc(-c2cc(-c3cc4c([nH]c5ccccc54)c(-c4cc(OC)c(OC)c(OC)c4)n3)cc(-c3ccccc3)n2)cc(OC)c1OC`, 66%.
With `COc1cc(Cl)cc(-c2nn(-c3cccc(NC(=O)Nc4ccc(Cl)c(C(F)(F)F)c4)c3)cc2-c2ccncc2)c1`, the growth was 28.1%.
As to `O=C1c2ccc3c4c(ccc(c24)C(=O)N1CCNCc1ccccc1)C(=O)N(CCNCc1ccccc1)C3=O`, the growth was 8.03% (active).
As to `COc1cc(C(=C2O[C@@H]([C@H]3COC(C)(C)O3)[C@H]3OC(C)(C)O[C@@H]23)c2cc(OC)c(OC)c(OC)c2)cc(OC)c1OC`, the growth was 109%.

The record behind these values is PubChem BioAssay (NCI).
